Assay results published in PubChem BioAssay (NCI).
This is part of a sample that, as a whole, favours compounds with a hit. Of some 83,000 tested, about 20% had one in any assay.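 Percent growth is the endpoint: 0 to 100 indicates growth inhibition (40 means 60% inhibition), 0 means no net growth, and negative values indicate cell death.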 Activity calls are given as the source filed them. How the source made its calls: active means growth percent below 10; inactive means the rest.

These compounds were tested on SK-MEL-28 melanoma (assay: NCI-60 one-dose screen, 48 h (100 = growth as untreated, 0 = no growth, -100 = all killed)). Details: 10 µM unless noted.
With `CCOC(=O)c1c(-c2ccccc2)n2c(=O)cc(C)c3c(O)c(O)cc1c32` the growth was 76% (inactive). `CCOC(=O)c1n[nH]n2c1nc(=O)c1cnn(C)c12` was tested, and the growth was 113% (inactive). With `COc1cccc(/C=C/C(=O)c2cc3c(N)c(C(=O)Nc4cccc(Cl)c4C)sc3nc2C)c1` the growth was 16.3% (inactive). In the case of `COc1ccc2cc(-c3ccc(-c4ccc(C(=N)N)s4)s3)ccc2c1`, the growth is reported as 109% (inactive). With `O=C1NC(=C(Cl)Cl)/C(=N/S(=O)(=O)NCCc2c[nH]c3ccccc23)N1` the growth was 84% (inactive). With `CC[C@]12C=CCN3CC[C@@]4(c5ccc(OC)cc5N(C)[C@H]4[C@@](O)(C(=O)OC)[C@@H]1OC(=O)CCCN1CCOCC1)[C@@H]32` the growth was 109% (inactive). For `Nc1ccc([N+](=O)[O-])cc1N=C/C=C/c1ccccc1`, the growth was 94.8% (inactive). In the case of `Cc1nc2sc(C(=O)Nc3ccc(Cl)cc3)c(N)c2cc1C(O)c1ccccc1` (centres undefined), the growth is reported as 57.5% (inactive). With `S=c1[nH]c2cc(Cl)ccc2o1` the growth was 114% (inactive). For `CN(C)c1ccc(/C=C2/C=C(c3ccccc3)OC2=O)cc1`, the growth was 105% (inactive). For `COc1ccc(-c2ccc(=O)oc2C#Cc2cc(OC)c(OC)c(OC)c2)cc1O`, the growth was 38.9% (inactive). With `C#Cc1cccc(Nc2nc3ccc([N+](=O)[O-])cc3nc2Nc2cccc(C#C)c2)c1` the growth was -69.4% (active). For `CC(C(=O)O)n1c(O)c(C=Nc2cccnc2)sc1=S` (centres undefined), the growth was 113% (inactive). `O=C(/C=C/c1ccc(Br)cc1)c1ccc(-n2cc(CN3CCN(c4cc5c(cc4F)c(=O)c(C(=O)O)cn5C4CC4)CC3)nn2)cc1` was tested, and the growth was 107% (inactive).
